Here are results for 14 molecules from PubChem BioAssay (NCATS).

Results filed as inconclusive are left out. Active and inactive are the calls of the source. The call rests on the fitted dose curve; in most records, active means well fitted curve in the direction sought with a large enough effect; inconclusive means small, poorly fitted or top-dose-only effect, or another doubt; inactive means no such curve, though single readings can be large; an effect the other way counts as inactive or inconclusive.

Assay [1] in a line: Quantitative High-Throughput drug screen in 47 multiple myeloma cell lines against the NCATS MIPE library collection: KMM1_JCRB cell viability assay (AID 1918960). Further: nearly all actives have a fitted effect of over 30% in size. Put shortly:
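Myeloma cells, 500 per well, were exposed to MIPE 4.0 drugs by pin transfer for 48 h at 37 °C, 5% CO2. Viability was read as ATP luminescence with CellTiter-Glo, normalised to DMSO-only (100%) and medium-only (0%) wells.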

A short description of assay [2]: Quantitative High-Throughput drug screen in 47 multiple myeloma cell lines against the NCATS MIPE library collection: JIM3_ECACC cell viability assay (AID 1918963; further: nearly all actives have a fitted effect of over 35% in size). In short, it runs like this: (§1)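 Inhibition of cell viability is measured here. Each line was plated at 500 cells per well, treated with MIPE 4.0 drugs, kept 48 hours at 37C, then assayed for ATP content by CellTiter-Glo luminescence.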

Assay [3] in a line: Quantitative High-Throughput drug screen in 47 multiple myeloma cell lines against the NCATS MIPE library collection: INA6_PLB cell viability assay (AID 1918965; further: nearly all actives have a fitted effect of over 55% in size). In short, it runs like this: (§2)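 qHTS of the MIPE 4.0 collection: 500 myeloma cells/well, 48 h drug exposure at 37C in 5% CO2, then CellTiter-Glo for 5 min at room temperature before luminescence reading.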
The nature of assay [4]: Quantitative High-Throughput drug screen in 47 multiple myeloma cell lines against the NCATS MIPE library collection: H1112_PLB cell viability assay (AID 1918967; further: nearly all actives have a fitted effect of over 30% in size). Put shortly:
(§3)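 Myeloma cells (500 per well) were exposed to MIPE 4.0 compounds by pin transfer and incubated 48 hours at 37C, 5% CO2. Viability was read as ATP by CellTiter-Glo luminescence, normalised to DMSO (100%) and media-only (0%) wells.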

Assay [5] in a line: Quantitative High-Throughput drug screen in 47 multiple myeloma cell lines against the NCATS MIPE library collection: KMS12BM_JCRB cell viability assay (AID 1918971). Further: nearly all actives have a fitted effect of over 35% in size. In short, it runs like this:
as §2

Assay [6] can be described thus: Quantitative High-Throughput drug screen in 47 multiple myeloma cell lines against the NCATS MIPE library collection: KMS12PE_JCRB cell viability assay (AID 1918972). Further: nearly all actives have a fitted effect of over 30% in size. Put shortly:
as §2

A short description of assay [7]: Quantitative High-Throughput drug screen in 47 multiple myeloma cell lines against the NCATS MIPE library collection: KMS26_JCRB cell viability assay (AID 1918975). Further: nearly all actives have a fitted effect of over 45% in size. Put shortly: as §2
Assay [8] is described as follows: Quantitative High-Throughput drug screen in 47 multiple myeloma cell lines against the NCATS MIPE library collection: MOLP8_DSMZ cell viability assay (AID 1918977). Further: nearly all actives have a fitted effect of over 45% in size. In short, it runs like this:
(§4)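 Viability after 48 h drug exposure was measured as ATP-dependent luminescence. Cells, 500 per well, sat at 37 °C under 5% CO2; DMSO wells set 100%, media-only wells 0%.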

The nature of assay [9]: Quantitative High-Throughput drug screen in 47 multiple myeloma cell lines against the NCATS MIPE library collection: NCIH929_DSMZ cell viability assay (AID 1918978). Further: nearly all actives have a fitted effect of over 35% in size. In short, it runs like this:
as §4

Assay [10] is described as follows: Quantitative High-Throughput drug screen in 47 multiple myeloma cell lines against the NCATS MIPE library collection: MM1S_ATCC cell viability assay (AID 1918980). Further: nearly all actives have a fitted effect of over 45% in size. Put shortly: as §4
The nature of assay [11]: Quantitative High-Throughput drug screen in 47 multiple myeloma cell lines against the NCATS MIPE library collection: Karpas417_ECACC cell viability assay (AID 1918961). The following applies: Karpas417 myeloma viability, CellTiter-Glo ATP luminescence, 48 h; viability (% of DMSO): at 45.8 µM (top of the series). Put shortly:
as §2

Assay [12] can be described thus: Quantitative High-Throughput drug screen in 47 multiple myeloma cell lines against the NCATS MIPE library collection: KHM11_PLB cell viability assay (AID 1918962). Further: nearly all actives have a fitted effect of over 35% in size. In short, it runs like this: as §1
Assay [13] in a line: Quantitative High-Throughput drug screen in 47 multiple myeloma cell lines against the NCATS MIPE library collection: JIM1_ECACC cell viability assay (AID 1918964). Put shortly: as §3
Assay [14] is described as follows: Quantitative High-Throughput drug screen in 47 multiple myeloma cell lines against the NCATS MIPE library collection: Karpas25_ECACC cell viability assay (AID 1918968; further: nearly all actives have a fitted effect of over 35% in size). Put shortly: as §3
Assay [15] is described as follows: Quantitative High-Throughput drug screen in 47 multiple myeloma cell lines against the NCATS MIPE library collection: KMS27_JCRB cell viability assay (AID 1918970). Further: nearly all actives have a fitted effect of over 30% in size. Put shortly:
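Viability inhibition screen, 48 h compound exposure, luminescent ATP read-out.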

Assay [16] can be described thus: Quantitative High-Throughput drug screen in 47 multiple myeloma cell lines against the NCATS MIPE library collection: KMS20_JCRB cell viability assay (AID 1918973). Further: nearly all actives have a fitted effect of over 45% in size. In short, it runs like this:
as §3

The nature of assay [17]: Quantitative High-Throughput drug screen in 47 multiple myeloma cell lines against the NCATS MIPE library collection: MMM1_PLB cell viability assay (AID 1918976). Further: nearly all actives have a fitted effect of over 35% in size. Put shortly: as §4
The nature of assay [18]: Quantitative High-Throughput drug screen in 47 multiple myeloma cell lines against the NCATS MIPE library collection: OCIMY1_PLB cell viability assay (AID 1918979). Further: nearly all actives have a fitted effect of over 35% in size. Put shortly: as §4
Assay [19] can be described thus: Quantitative High-Throughput drug screen in 47 multiple myeloma cell lines against the NCATS MIPE library collection: JJN3_DSMZ cell viability assay (AID 1918966; further: nearly all actives have a fitted effect of over 50% in size). Put shortly: as §3
Potency means the concentration at half of the fitted maximal effect.

`O=C(O)Cn1nnc(-c2cc(N3CCC(Oc4cc(F)ccc4Br)CC3)no2)n1`: the Potency result in assay [1], in [3], in [4], in assay [5], in assay [6] and in [7] was “inactive” each time. The Potency result in assay [8] and in [9] was “inactive” in each case. In addition, the Potency was 16.6 µM (active) in [2] and 8.33 µM (active) in [10].

Regarding `Cc1cc(Nc2nc(N[C@@H](C)c3ccc(F)cc3)c(C#N)cc2F)n[nH]1`, the Potency in assay [11] is 0.209 µM (active); in assay [12], 8.33 µM (active); in [2], 3.72 µM (active); in assay [13], 0.296 µM (active); in [3] it was 0.372 µM (active); in [4], 16.6 µM (active). In addition, the Potency is 1.48 µM (active) in assay [14]; 0.935 µM (active) in assay [15]; 0.935 µM (active) in assay [6]; 5.26 µM (active) in [16]; 8.33 µM (active) in [7]; 6.62 µM (active) in [17]. For the same molecule, the Potency in assay [9] was 13.2 µM (active); in assay [10], 20.9 µM (active).

`C1Cc2[nH]nc(-c3nn[nH]n3)c2C1`: the Potency entry in [1], in [4], in assay [14], in assay [15], in assay [5] and in assay [6] was “inactive” in each case. Also, the Potency entry in assay [7] and in assay [10] was “inactive” in each case.

`Cc1c(NC(=O)OC[C@@H]2COCCN2)cn2ncnc(Nc3ccc4c(cnn4Cc4cccc(F)c4)c3)c12`: the Potency is 14.8 µM (active) in assay [1]; 1.32 µM (active) in assay [2]; 3.32 µM (active) in assay [3]; 7.43 µM (active) in assay [14]; 20.9 µM (active) in assay [15]; 18.7 µM (active) in assay [6]. For the same molecule, the Potency is 1.87 µM (active) in [16] and 18.7 µM (active) in assay [9]. The Potency entry in assay [18] is “inactive”.

As to `C[C@@H](Oc1cc(-n2cnc3ccc(CN4CCN(C)CC4)cc32)sc1C(N)=O)c1ccccc1C(F)(F)F`, the Potency in assay [1] was 0.0332 µM (active); in assay [2], 0.0372 µM (active); in assay [19], 18.7 µM (active); in assay [14], 20.9 µM (active); in assay [5] it was 0.0469 µM (active); in assay [17], 16.6 µM (active). Further, the values for the Potency in assay [9] and in assay [10] were 20.9 µM (active) and 2.35 µM (active), respectively.

With `CCC[C@H](NC(=O)C(C#N)=Cc1cccc(Br)n1)c1ccccc1`, the Potency in [11] is 5.9 µM (active); in assay [12], 1.32 µM (active); in [2], 1.48 µM (active); in [3], 1.32 µM (active); in assay [19] it was 2.09 µM (active); in assay [4] it was 2.35 µM (active). Moreover, the Potency is 1.48 µM (active) in assay [14]; 7.43 µM (active) in [15]; 2.96 µM (active) in assay [5]; 1.48 µM (active) in assay [7]; 2.96 µM (active) in [17]; 1.48 µM (active) in assay [8]. The Potency is 6.62 µM (active) in [18] and 7.43 µM (active) in assay [10].

As for `O=C(c1cncc(Br)c1)N1CCC(N2CCCC2)CC1`, the Potency entry in assay [1], in assay [2], in assay [4], in assay [6], in [16] and in [17] was “inactive” each time. The Potency result in [8], in assay [9] and in [10] was “inactive” throughout.

Consider `O=C(Nc1cn[nH]c1-c1nc2ccc(CN3CCOCC3)cc2[nH]1)NC1CC1`, for which the Potency in [12] is 1.48 µM (active); in assay [2], 1.18 µM (active); in [13] it was 2.09 µM (active); in assay [3] it was 0.148 µM (active); in assay [19], 1.87 µM (active); in assay [4] it was 3.32 µM (active). In addition, the Potency in assay [14] was 1.87 µM (active); in assay [15] it was 3.32 µM (active); in [5], 5.9 µM (active); in [16], 2.96 µM (active); in [7] it was 4.69 µM (active); in assay [17], 5.9 µM (active). Further, the Potency in assay [8] was 2.64 µM (active); in [9], 1.18 µM (active); in [18] it was 10.5 µM (active); in assay [10], 1.87 µM (active).

For the molecule `Cc1cc(Nc2ncnc3ccc(-c4ccc(CNCCS(C)(=O)=O)o4)cc23)ccc1Oc1ccn2ncnc2c1`, the Potency in assay [12] is 6.62 µM (active); in [2], 9.35 µM (active); in assay [13] it was 5.26 µM (active); in assay [3], 1.87 µM (active); in assay [19], 18.7 µM (active); in assay [4], 6.62 µM (active). Further, the Potency in [14] is 0.332 µM (active); in assay [15], 2.64 µM (active); in assay [5] it was 18.7 µM (active); in [6], 5.26 µM (active); in assay [16] it was 2.09 µM (active); in assay [7] it was 26.4 µM (active). Besides, the Potency was 3.32 µM (active) in assay [17], 20.9 µM (active) in [8], 4.18 µM (active) in assay [9] and 5.9 µM (active) in [10].

Take `Cc1cn2c(-c3cn[nH]c3)cnc2c(Nc2ccc(C(=O)N3CCNCC3)cc2F)n1`: the Potency in assay [12] was 16.6 µM (active); in assay [2], 23.5 µM (active); in [13] it was 2.09 µM (active); in [3] it was 16.6 µM (active); in assay [4], 20.9 µM (active); in assay [14] it was 18.7 µM (active). For the same molecule, the Potency is 14.8 µM (active) in assay [5]; 5.26 µM (active) in assay [6]; 18.7 µM (active) in assay [16]; 8.33 µM (active) in assay [9]; 4.69 µM (active) in [10].

With `CC1=C(CO)C(=O)O[C@@H]([C@@H](C)[C@H]2CC[C@H]3[C@@H]4C[C@H]5O[C@]56[C@@H](O)C=CC(=O)[C@]6(C)[C@@H]4CC[C@]23C)C1`, the Potency was 0.209 µM (active) in [12]; 0.209 µM (active) in assay [2]; 0.105 µM (active) in assay [3]; 0.662 µM (active) in assay [19]; 0.418 µM (active) in assay [4]; 0.132 µM (active) in assay [14]. Besides, the Potency in [5] is 0.372 µM (active); in [16] it was 0.148 µM (active); in assay [7], 0.235 µM (active); in assay [17] it was 0.833 µM (active); in assay [8] it was 0.132 µM (active); in [18], 0.118 µM (active). Besides, in assay [10], the Potency is 0.148 µM (active). Moreover, the Potency result in assay [13] and in assay [6] was “inactive” each time.

Regarding `O=c1c2ccccc2nc2n1CCc1c-2[nH]c2ccccc12`, the Potency result in assay [11], in [13], in [14], in assay [5], in [6] and in [18] was “inactive” in each case.

In the case of `CC(C)(C)NC(=O)[C@H]1CN(Cc2cccnc2)CCN1C[C@@H](O)C[C@@H](Cc1ccccc1)C(=O)N[C@H]1c2ccccc2C[C@H]1O`, the Potency result in assay [11] and in assay [13] was “inactive” throughout. Moreover, the Potency in assay [2] is 5.26 µM (active); in [3], 20.9 µM (active); in [14], 4.18 µM (active).

`C=CC(=O)Nc1cccc(Oc2nc(Nc3ccc(N4CCN(C)CC4)cc3OC)ncc2Cl)c1`: in [11], the Potency result is “inactive”. Further, the Potency in [2] is 0.118 µM (active); in assay [3] it was 0.469 µM (active); in assay [19] it was 20.9 µM (active); in [15], 37.2 µM (active); in assay [7] it was 26.4 µM (active); in assay [18], 20.9 µM (active).
